Source: PubChem BioAssay
PGE2 EP2 inh – human EP2 receptor antagonists, primary screen, TR-FRET cAMP, C6 glioma cells; hit rate 0.52% among 260,000; inhibition, % at 25 µM; Prostaglandin E2 receptor EP2 subtype (Homo sapiens), P43116; C6 glioma cells expressing human EP2; cells stimulated with saturating PGE2;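 active means percent inhibition above 40 after rounding to a whole number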;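 further: rat C6 glioma host cells with rolipram phosphodiesterase inhibitor present; the protocol text gives 20 µM as final concentration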
Target sequence (P43116 whole entry, looked up): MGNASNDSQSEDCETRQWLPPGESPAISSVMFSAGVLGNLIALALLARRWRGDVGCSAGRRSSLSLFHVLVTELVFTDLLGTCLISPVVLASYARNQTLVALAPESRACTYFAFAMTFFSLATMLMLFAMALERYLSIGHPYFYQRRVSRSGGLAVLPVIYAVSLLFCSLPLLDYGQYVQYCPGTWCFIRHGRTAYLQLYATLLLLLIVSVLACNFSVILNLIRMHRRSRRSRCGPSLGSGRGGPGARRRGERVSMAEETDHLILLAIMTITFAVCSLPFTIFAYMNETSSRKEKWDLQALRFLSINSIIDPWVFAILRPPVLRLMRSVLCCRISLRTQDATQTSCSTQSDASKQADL
CHT PAM – CHT positive allosteric modulators, primary screen, cell-based, membrane potential dye, choline EC20; High affinity choline transporter 1 (Homo sapiens), Q9GZV3; CHT-expressing cells; active compounds read high; LV-AA mutant CHT in HEK293 cells; B-score at 10 µM; hit rate 0.49% among 310,000; AID 488977, 2010;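 active means initial fluorescence not abnormally high and integrated response B-score, plate-corrected, over 3 SD above library mean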
EP2 modulator – EP2 receptor modulators, cAMP readout, primary screen, cell-based, HTRF cAMP, PGE2 stimulation; Prostaglandin E2 receptor EP2 subtype (Homo sapiens), P43116; EP2-expressing cells, cAMP HTRF FRET, PGE2 co-stimulation; induction, % at 25 µM; hit rate 0.83% among 260,000; AID 940, 2007;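 active means compounds whose cAMP rise, as percent of the full-agonist control response, exceeds 60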;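 further: rat C6 glioma line stably carrying human EP2 under a CMV promoter; the protocol text gives 20 µM as final concentration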
CHT block – inhibitors of human choline transporter CHT; CHT-expressing cells, membrane potential dye, choline response; active compounds read low; B-score at 10 µM; hit rate 0.86% among 310,000; AID 488975, 2010;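 active means B-score over 3 SD under the library average, and starting fluorescence ratio not unusually high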;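 further: choline stimulus applied at its EC90 after an EC20 pre-addition; B-score computed on integrated fluorescence ratio after choline addition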
EP2 confirm – cAMP induction in EP2, EP4, beta2-AR and parental cells, confirmation, counter-screen for EP2 modulator project, cell-based, five parallel assays, C6 glioma, HEK293; shares compounds with EP2 modulator; cAMP HTRF induction; plus low (about EC15) PGE2 agonist; calls only at 20 µM (by protocol); hit rate 47% among 1,300;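 active means cAMP induction above 50% in the main assay while under 30% in all four parallel counter assays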;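 further: rat C6 glioma cells stably expressing human EP2 receptor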
Hits are given with their value; n = inactive; x = no result shown; + = active, no number; ! = not active in a repeat. Sampled rows, rich in hits. Any-hit rate of the full collection: about 2.1%.

SMILES	PGE2 EP2 inh	CHT PAM	EP2 modulator	CHT block	EP2 confirm
Cc1ccc2[nH]c(=O)c(CN(CCCO)C(=S)Nc3ccc(F)cc3)cc2c1	n	x	n	x	x
O=C1CCCc2ccccc2N1Cc1cccc(Cl)c1	n	n	72	n	n
COc1ccc2nc(SCC(=O)N3CCCC3)c(C)cc2c1	n	x	n	x	x
Cc1cc(C)c2c(NCc3ccc(F)c(F)c3)n[nH]c2n1	n	x	n	x	x
COc1ccc(-c2nc3cnccn3c2NCc2ccc(C)cc2)cc1CO	n	x	n	x	x
COC(=O)c1cc2occc2n1Cc1cccc(C)c1	n	n	76	n	+
COc1ccccc1C(=O)NC(=S)Nc1cc(C(=O)O)ccc1C	n	n	72	n	+
CCCc1cc(CNC(=O)C2(c3ccccc3F)CC2)on1	n	x	n	x	x
O=C(CCSc1nc(-c2ccc3c(c2)OCO3)cc(C(F)(F)F)n1)NC1CCCCC1	n	x	n	x	x
CCOC(=O)C1CCN(c2c(C(=O)c3ccccc3)cnc3ccc(CC)cc23)CC1	n	n	77	n	n
CC(C)CSc1nnc(N)s1	n	n	n	n	x
CCOC1(OCC)C(c2ccc(N)cc2)C(C#N)(C#N)C1(OCC)OCC (configuration not stated)	n	n	76	n	+
COc1cc2ccccc2cc1C(=O)NC(=S)Nc1cc(C(=O)O)ccc1C	n	x	100	x	+
NC(=O)CN1CCN(c2nc3c(c(=O)[nH]2)CCCC3)CC1	n	x	n	x	x
COc1ccc(S(=O)(=O)N2c3cc(C)ccc3OCC2C(C)(C)C)cc1 (configuration not stated)	n	n	66	n	+
CC1CCCN(c2ccc3nc4ccccc4c(=O)n3n2)C1 (configuration not stated)	n	n	n	n	x
COc1cc(NC(=S)NC(=O)c2cc(C)cc(C)c2)ccc1NC(=O)c1cccs1	n	n	68	n	n
CC(C)(C)NC(=O)C1CC(c2ccc(Cl)cc2)=NO1 (configuration not stated)	n	x	n	x	x
O=C(NCc1cccnc1)c1ccc(-c2ccc(Cl)cc2)o1	n	n	n	n	x
COCCn1nnnc1C(c1cc2cccc(C)c2[nH]c1=O)N1CCN(c2ccc(F)cc2)CC1 (configuration not stated)	n	x	n	x	x
O=C(Cc1ccc(F)cc1)Nc1ccccc1Sc1ccccc1	n	n	83	n	+
O=c1cc2c(nn1Cc1c(Cl)cccc1Cl)-c1ccccc1CC2	n	n	78	n	+
O=C1c2cccnc2C(=O)N1Cc1ccc(Cl)cc1	n	n	n	n	x
CC(C)c1cc(=O)oc2c3c4c(cc12)CCCN4CCC3	n	n	n	n	+
CCCc1cc(=O)n2[nH]c(NCc3cccs3)nc2n1	n	n	71	n	n
SMILES	PGE2 EP2 inh	CHT PAM	EP2 modulator	CHT block	EP2 confirm
CCN(CC)C(=O)c1nn(-c2ccccc2)c2c1C1CCC2(C)C1(C)C (configuration not stated)	n	n	72	n	n
CC(Oc1cc2oc(=O)c3c(c2cc1Cl)CCC3)C(=O)NC1CC(C)(C)NC(C)(C)C1 (configuration not stated)	x	n	x	n	x
Cc1ccc(CN(CCCN2CCOCC2)Cc2nc[nH]c2C)o1	n	x	n	x	x
CC1CCN(c2nc(-c3ccncc3)nc3ccccc23)CC1	n	n	79	n	n
Cc1ccccc1C(=N)c1ccccc1Cc1cccc2ccccc12	n	x	72	x	+
C=CCc1cccc(C=Nc2cc(Br)ccc2O)c1O	n	n	67	n	+
Cc1cc(Oc2ccccc2F)nc(NCc2ccccc2)n1	x	x	66	x	+
O=c1c2ccccc2nc(/C=C/c2ccccc2)n1CCc1ccccc1	n	n	80	n	+
CCc1nc(NCCC(C)C)c(C#N)c2c1CCCC2	n	n	n	n	x
CCOc1ccc(N(Cc2ccc(OC)cc2)C(=O)c2ccco2)cc1	n	n	65	n	n
CCn1nnc(-c2ccccc2NC(=O)c2cc(OC)cc(OC)c2)n1	n	n	74	n	+
CCCn1c(O)c(N=NC(=O)c2ccco2)c2ccccc21	n	n	n	n	x
COC(=O)CN(C)C(=O)c1ccc(OC)c(OC2CCN(C(C)C)CC2)c1	x	n	x	n	x
O=C(CSc1nc2ccccc2o1)Nc1cc(C(F)(F)F)ccc1N1CCOCC1	n	n	80	n	+
O=C(Cn1ccc(=O)[nH]c1=O)OCC(=O)N1c2ccccc2Sc2ccccc21	n	x	n	x	x
O=c1c2ccccc2nc(/C=C/c2cccnc2)n1CCc1ccccc1	n	n	n	n	x
Nc1c(C(=O)NCc2ccco2)c2nc3ccccc3nc2n1CCc1ccccc1	n	x	68	x	n
Clc1ccc2c(c1)c1ccccc1n2CN1CCOCC1	n	n	n	n	x
N=c1c2c3c(sc2ncn1Cc1ccccc1)CCCC3	n	n	n	n	x
Cc1cc(Oc2ccccc2)nc(NCc2ccccc2)n1	n	n	66	n	+
Cc1ccc(-c2csc(Nc3ccc(C(=O)O)cc3)[n+]2Cc2ccccc2)cc1	n	n	76	n	+
O=C(CSc1nc2ccccc2o1)Nc1ccccc1N1CCCCCC1	n	n	71	n	+
O=C(CSc1ncc(-c2ccccc2)n1-c1ccccc1)NCc1ccco1	n	n	n	n	x
O=C(Cc1ccc2c(c1)CCC2)NCCN1CCC(O)(c2ccc(F)cc2)CC1	n	x	n	x	x
CC1CCCN(c2nc3c(c(=O)[nH]2)CN(Cc2ccnc4ccccc24)CC3)C1 (configuration not stated)	n	x	n	x	x
SMILES	PGE2 EP2 inh	CHT PAM	EP2 modulator	CHT block	EP2 confirm
CSc1nc(-c2ccc(Cl)cc2)nn1S(=O)(=O)c1ccc(Cl)cc1	n	n	n	n	x
Cc1ccccc1NC(=S)N(Cc1ccco1)C(C)c1cccs1 (configuration not stated)	n	n	n	n	n
COC(=O)CSc1nc(C2CC2)cc(C(F)(F)F)c1C#N	n	n	n	n	x
O=S(Cc1cc(Sc2ccccc2)nc(-c2ccccc2)n1)c1ccccc1 (configuration not stated)	n	n	71	n	+
Cc1sc(NC(=O)c2ccccc2F)c(CN2CCCCC2C)c1C (configuration not stated)	n	n	79	n	+
COc1ccc(S(=O)(=O)N2CCN(S(=O)(=O)c3ccc4c(c3)OCCO4)CC2)cc1	n	n	n	n	x
CC1(C)CC2(CCCN(C(=S)Nc3ccccc3)C2)CCO1 (configuration not stated)	n	n	n	n	x
CS(=O)(=O)N1CCN(c2ccc(NC(=O)c3ncoc3-c3ccc(F)cc3)cc2)CC1	n	x	n	x	x
Nc1c(C(=O)NCc2ccccc2)c2nc3ccccc3nc2n1CCCN1CCOCC1	n	n	77	n	n
Cc1cc([N+](=O)[O-])c(C)c(Br)c1C	n	x	n	x	n
O=C(CSc1ncnc2sc3c(c12)CCCC3)NCc1ccccc1	n	x	n	x	x
